Among the targets are NFE2;MAFG (Homo sapiens;Homo sapiens, UniProt Q16621;O15525 221-337;25-124, |); NFE2L1;MAFG (Homo sapiens;Homo sapiens, UniProt Q14494;O15525 609-725;25-124, |); MAFG;MAFG (Homo sapiens;Homo sapiens, UniProt O15525;O15525 25-124;25-124, |); MAFB;FOSL1 (Homo sapiens;Homo sapiens, UniProt Q9Y5Q3;P15407 212-305;96-169, |); MAFB;ATF5 (Homo sapiens;Homo sapiens, UniProt Q9Y5Q3;Q9Y2D1 212-305;199-275, |); ATF6B;ATF6B (Homo sapiens;Homo sapiens, UniProt Q99941;Q99941 316-391;316-391, |); ATF6;ATF6 (Homo sapiens;Homo sapiens, UniProt P18850;P18850 297-371;297-371, |); ATF5;ATF6B (Homo sapiens;Homo sapiens, UniProt Q9Y2D1;Q99941 199-275;316-391, |).

Holding throughout (assay): SELEX-seq (CSI, HT-SELEX, round 3); SELEX-seq: 1x PBS (10 mM phosphate, 137 mM NaCl, 2.7 mM KCl) pH 7.6, 2.5 mM DTT, 50 ng/ul poly dI-dC, 0.1% BSA, 50 nM biotinylated bZIP (1:3 with partner for heterodimers), 100 nM library, room temperature, 1 h, 3 rounds; high values mean tight binding
Settings in all cases: protein: recombinant;recombinant; copies: 1;1; dsDNA, one strand shown

In another experiment the target is T1, ATF5;BATF2 (Homo sapiens;Homo sapiens, UniProt Q9Y2D1;Q8N1L9 199-275;8-85, |).
T1 sequence 1: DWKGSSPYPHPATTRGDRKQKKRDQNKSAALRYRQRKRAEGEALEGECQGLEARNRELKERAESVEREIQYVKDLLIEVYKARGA
T1 sequence 2: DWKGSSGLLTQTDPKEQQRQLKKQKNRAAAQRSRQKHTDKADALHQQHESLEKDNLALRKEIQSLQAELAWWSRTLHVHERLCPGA

For another experiment, the target named is T2, ATF5;CREB3L3 (Homo sapiens;Homo sapiens, UniProt Q9Y2D1;Q68CJ9 199-275;234-311, |).
T2 sequence 1: T1 sequence 1
T2 sequence 2: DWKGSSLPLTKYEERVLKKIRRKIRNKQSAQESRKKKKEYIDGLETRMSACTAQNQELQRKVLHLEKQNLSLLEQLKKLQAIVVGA

The target in a further experiment is T3, NFE2;NFE2 (Homo sapiens;Homo sapiens, UniProt Q16621;Q16621 221-337;221-337, |).
T3 sequence 1: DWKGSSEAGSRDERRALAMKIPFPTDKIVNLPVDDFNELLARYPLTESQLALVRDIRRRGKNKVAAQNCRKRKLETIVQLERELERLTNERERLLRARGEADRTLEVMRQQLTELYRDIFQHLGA
T3 sequence 2: T3 sequence 1

For another experiment, the target named is T4, HLF;HLF (Homo sapiens;Homo sapiens, UniProt Q16534;Q16534 216-293;216-293, |).
T4 sequence 1: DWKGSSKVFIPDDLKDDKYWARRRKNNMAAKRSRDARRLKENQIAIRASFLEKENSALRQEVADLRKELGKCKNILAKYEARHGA
T4 sequence 2: T4 sequence 1

In the next experiment the target is T5, NFIL3;NFIL3 (Homo sapiens;Homo sapiens, UniProt Q16649;Q16649 64-134;64-134, |).
T5 sequence 1: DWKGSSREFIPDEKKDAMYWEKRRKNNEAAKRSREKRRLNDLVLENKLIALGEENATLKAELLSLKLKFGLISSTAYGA
T5 sequence 2: T5 sequence 1

For another experiment, the target named is T6, CREB1;CREB1 (Homo sapiens;Homo sapiens, UniProt P16220;P16220 260-327;260-327, |).
T6 sequence 1: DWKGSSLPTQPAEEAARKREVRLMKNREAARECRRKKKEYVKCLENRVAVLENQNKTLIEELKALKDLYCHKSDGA
T6 sequence 2: T6 sequence 1

A further experiment concerns the target T7, CREB3;CREB3 (Homo sapiens;Homo sapiens, UniProt O43889;O43889 141-221;141-221, |).
T7 sequence 1: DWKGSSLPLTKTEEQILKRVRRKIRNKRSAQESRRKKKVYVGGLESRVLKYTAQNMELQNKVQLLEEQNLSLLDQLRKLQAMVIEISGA
T7 sequence 2: T7 sequence 1

Another experiment has as its target T8, ATF5;CREBZF (Homo sapiens;Homo sapiens, UniProt Q9Y2D1;Q9NS37 199-275;195-272, |).
T8 sequence 1: T1 sequence 1
T8 sequence 2: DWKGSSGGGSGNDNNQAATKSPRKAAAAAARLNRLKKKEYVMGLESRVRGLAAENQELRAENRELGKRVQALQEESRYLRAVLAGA

Chain of MAFB;FOSL1 (Q9Y5Q3 other isoform, or with tags, fused parts or gaps |, chain 1 of 2): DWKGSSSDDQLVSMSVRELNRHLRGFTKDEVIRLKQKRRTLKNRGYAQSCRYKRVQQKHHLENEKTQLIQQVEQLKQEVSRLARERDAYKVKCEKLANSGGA
Chain of MAFB;FOSL1 (P15407 other isoform, or with tags, fused parts or gaps |, chain 2 of 2): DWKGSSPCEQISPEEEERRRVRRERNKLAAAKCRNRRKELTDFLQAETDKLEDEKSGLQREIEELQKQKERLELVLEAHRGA
Chain of ATF5;ATF6B (Q99941 other isoform, or with tags, fused parts or gaps |): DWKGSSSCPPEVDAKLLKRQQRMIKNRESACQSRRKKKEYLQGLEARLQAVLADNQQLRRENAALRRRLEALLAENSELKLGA
Chain of ATF6B;ATF6B (Q99941 other isoform, or with tags, fused parts or gaps |, chain 1 of 2): as the sequence (Q99941 other isoform, or with tags, fused parts or gaps |) above
Chain of ATF6B;ATF6B (Q99941 other isoform, or with tags, fused parts or gaps |, chain 2 of 2): as the sequence (Q99941 other isoform, or with tags, fused parts or gaps |) above
Chain of ATF6;ATF6 (P18850 other isoform, or with tags, fused parts or gaps |, chain 1 of 2): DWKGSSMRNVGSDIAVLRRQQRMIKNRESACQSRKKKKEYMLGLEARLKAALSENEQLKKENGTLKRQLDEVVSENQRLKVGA
Chain of ATF6;ATF6 (P18850 other isoform, or with tags, fused parts or gaps |, chain 2 of 2): as the sequence (P18850 other isoform, or with tags, fused parts or gaps |, chain 1 of 2) above

As to ATGACGTAAT, the binding signal with ATF5;BATF2 is 0.174 relative CSI intensity (max = 1); with ATF5;CREB3L3 it was 0.00383 relative CSI intensity (max = 1); with NFE2;NFE2, 0.00452 relative CSI intensity (max = 1); in the experiment with NFE2;MAFG, 0.00855 relative CSI intensity (max = 1); in the experiment with NFE2L1;MAFG, 0.0021 relative CSI intensity (max = 1); with HLF;HLF, 0.728 relative CSI intensity (max = 1). Also, the binding signal in the experiment with NFIL3;NFIL3 is 0.7 relative CSI intensity (max = 1); in the experiment with MAFG;MAFG, 0.0106 relative CSI intensity (max = 1); with MAFB;FOSL1, 0.00946 relative CSI intensity (max = 1); with MAFB;ATF5, 0.0179 relative CSI intensity (max = 1); in the experiment with ATF6B;ATF6B it was 0.00248 relative CSI intensity (max = 1); in the experiment with ATF6;ATF6 it was 0.0093 relative CSI intensity (max = 1). In addition, the binding signal is 0.00977 relative CSI intensity (max = 1) with CREB1;CREB1, 0.0113 relative CSI intensity (max = 1) in the experiment with CREB3;CREB3, 0.0108 relative CSI intensity (max = 1) with ATF5;ATF6B and 0.0175 relative CSI intensity (max = 1) in the experiment with ATF5;CREBZF.
In the case of ATGACGTCAT, the binding signal in the experiment with ATF5;BATF2 was 0.86 relative CSI intensity (max = 1); with ATF5;CREB3L3, 1 relative CSI intensity (max = 1); in the experiment with NFE2;NFE2, 0.112 relative CSI intensity (max = 1); with NFE2;MAFG it was 0.0346 relative CSI intensity (max = 1); in the experiment with NFE2L1;MAFG, 0.0138 relative CSI intensity (max = 1); with HLF;HLF it was 0.205 relative CSI intensity (max = 1). For the same sequence, the binding signal is 0.344 relative CSI intensity (max = 1) in the experiment with NFIL3;NFIL3; 0.0131 relative CSI intensity (max = 1) with MAFG;MAFG; 0.196 relative CSI intensity (max = 1) in the experiment with MAFB;FOSL1; 0.148 relative CSI intensity (max = 1) with MAFB;ATF5; 0.0846 relative CSI intensity (max = 1) with ATF6B;ATF6B; 0.437 relative CSI intensity (max = 1) with ATF6;ATF6. Besides, the binding signal with CREB1;CREB1 is 0.577 relative CSI intensity (max = 1); with CREB3;CREB3 it was 0.325 relative CSI intensity (max = 1); with ATF5;ATF6B, 1 relative CSI intensity (max = 1); with ATF5;CREBZF, 1 relative CSI intensity (max = 1).
For CCTGACGTCA, the binding signal was 0.0163 relative CSI intensity (max = 1) with ATF5;BATF2; 0.00229 relative CSI intensity (max = 1) in the experiment with ATF5;CREB3L3; 0.00227 relative CSI intensity (max = 1) with NFE2;MAFG; 0.00977 relative CSI intensity (max = 1) with NFIL3;NFIL3; 0.0285 relative CSI intensity (max = 1) with MAFB;FOSL1; 0.0743 relative CSI intensity (max = 1) with MAFB;ATF5. Besides, the binding signal with ATF6B;ATF6B was 0.00121 relative CSI intensity (max = 1); in the experiment with ATF6;ATF6 it was 0.00545 relative CSI intensity (max = 1); in the experiment with CREB1;CREB1 it was 0.0218 relative CSI intensity (max = 1); in the experiment with CREB3;CREB3 it was 0.0218 relative CSI intensity (max = 1); with ATF5;ATF6B it was 0.0183 relative CSI intensity (max = 1); with ATF5;CREBZF, 0.0084 relative CSI intensity (max = 1).
Regarding ATGATGCAAT, the binding signal with ATF5;BATF2 was 0.02 relative CSI intensity (max = 1); with NFE2;MAFG it was 0.0058 relative CSI intensity (max = 1); with NFE2L1;MAFG, 0.00579 relative CSI intensity (max = 1); with HLF;HLF it was 0.0587 relative CSI intensity (max = 1); with NFIL3;NFIL3 it was 0.107 relative CSI intensity (max = 1); with MAFG;MAFG it was 0.00357 relative CSI intensity (max = 1). The binding signal with MAFB;FOSL1 was 0.00125 relative CSI intensity (max = 1); with MAFB;ATF5, 0.00407 relative CSI intensity (max = 1); with ATF5;ATF6B it was 0.0122 relative CSI intensity (max = 1); with ATF5;CREBZF it was 0.00335 relative CSI intensity (max = 1).
In the case of ATGACGGAAT, the binding signal was 0.00175 relative CSI intensity (max = 1) with NFE2L1;MAFG, 0.00935 relative CSI intensity (max = 1) with NFIL3;NFIL3, 0.00454 relative CSI intensity (max = 1) in the experiment with MAFG;MAFG and 0.0025 relative CSI intensity (max = 1) with ATF5;CREBZF.
For the sequence ATGACGCAAT, the binding signal with ATF5;BATF2 was 0.0275 relative CSI intensity (max = 1); with NFE2;NFE2 it was 0.0016 relative CSI intensity (max = 1); with NFE2;MAFG, 0.00814 relative CSI intensity (max = 1); in the experiment with NFE2L1;MAFG it was 0.00759 relative CSI intensity (max = 1); in the experiment with HLF;HLF it was 0.245 relative CSI intensity (max = 1); in the experiment with NFIL3;NFIL3, 0.224 relative CSI intensity (max = 1). Besides, the binding signal with MAFB;FOSL1 was 0.00163 relative CSI intensity (max = 1); with MAFB;ATF5 it was 0.00342 relative CSI intensity (max = 1); in the experiment with ATF6;ATF6, 0.00207 relative CSI intensity (max = 1); with CREB3;CREB3 it was 0.00195 relative CSI intensity (max = 1); with ATF5;ATF6B it was 0.00498 relative CSI intensity (max = 1); with ATF5;CREBZF, 0.0123 relative CSI intensity (max = 1).

These data come from article PMC5349851, “Combinatorial bZIP dimers display complex DNA-binding specificity landscapes”.
